Screening data as filed in PubChem BioAssay.
A selection: hits, their analogues and other compounds. The true share with any hit is near 12%.
Sfp PPTase inh: blocks B. subtilis Sfp PPTase activity | Q9F4F7 | Biochemical Sfp PPTase activity, qHTS | Potency, µM, actives largely listed as inhibitors | 310,000 tested, 3.5% active;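 further: the enzyme is Sfp with the accession as filed and its product quenches rhodamine fluorescence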
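Compounds were incubated with enzyme (final 15 nM) for 15 min at room temperature before substrate addition started the reaction. Fluorescence at 525 nm excitation, 598 nm emission was recorded immediately and after 30 minutes.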
JMJD2A Tudor inh: JMJD2A Tudor domain (human) inhibition | O75164 | AlphaScreen JMJD2A-Tudor / H3K4me3 peptide binding | Potency, µM (titrated, usually from 114 µM), usual class: inhibitors | 390,000 tested, 4.4% active; further: nearly all actives have a fitted effect of over 50% in size
L3MBTL1 block: L3MBTL1 (human) inhibition; AlphaScreen L3MBTL1–H3K9me1 peptide binding; AID 485360; 230,000 tested, 0.66% active; Q9Y468; Potency, µM (series often up to 57.1 µM), hits mostly inhibitors; further: nearly all actives have a fitted effect of over 60% in size
Target sequence (Q9Y468 whole entry, looked up): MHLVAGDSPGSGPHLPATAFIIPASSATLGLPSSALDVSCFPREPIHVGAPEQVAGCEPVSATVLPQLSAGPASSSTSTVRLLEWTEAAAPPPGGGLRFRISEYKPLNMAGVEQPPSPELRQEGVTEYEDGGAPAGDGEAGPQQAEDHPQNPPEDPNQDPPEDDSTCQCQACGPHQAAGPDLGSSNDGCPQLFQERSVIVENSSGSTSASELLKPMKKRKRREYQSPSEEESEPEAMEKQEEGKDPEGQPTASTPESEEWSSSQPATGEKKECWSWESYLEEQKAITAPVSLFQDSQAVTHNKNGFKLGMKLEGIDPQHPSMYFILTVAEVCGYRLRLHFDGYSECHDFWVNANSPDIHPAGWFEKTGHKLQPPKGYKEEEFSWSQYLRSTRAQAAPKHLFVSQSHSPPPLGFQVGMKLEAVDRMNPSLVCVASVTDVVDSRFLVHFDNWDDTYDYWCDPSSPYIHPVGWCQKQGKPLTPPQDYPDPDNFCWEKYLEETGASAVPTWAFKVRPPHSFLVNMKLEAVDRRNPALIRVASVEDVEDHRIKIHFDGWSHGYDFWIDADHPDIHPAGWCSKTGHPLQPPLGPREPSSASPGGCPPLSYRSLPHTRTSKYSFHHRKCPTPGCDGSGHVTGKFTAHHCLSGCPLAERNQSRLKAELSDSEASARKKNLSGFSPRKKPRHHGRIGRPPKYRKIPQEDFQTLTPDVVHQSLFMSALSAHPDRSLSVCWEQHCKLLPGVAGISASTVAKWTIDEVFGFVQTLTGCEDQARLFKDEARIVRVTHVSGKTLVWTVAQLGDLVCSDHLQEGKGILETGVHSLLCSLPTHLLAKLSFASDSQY
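Read-out is AlphaScreen signal from streptavidin donor and nickel chelate acceptor beads (10 ug/mL final each) bridging L3MBTL1 (50 nM) and biotinylated K9-monomethylated H3(1-15) peptide (75 nM), after 30 min compound exposure at room temperature.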
G9a inh: blocks human histone lysine methyltransferase G9a | 350,000 tested, 8.8% active | G9a H3K9 monomethylation, AlphaScreen, 2 h | Potency, µM (top dose mostly 102 µM), hits mostly inhibitors | Q96KQ7 | AID 504332; further: nearly all actives have a fitted effect of over 75% in size
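Readings reflect AlphaScreen signal from monomethyl-H3K9 antibody detection. HMT at 20 nM; substrate b-H3K9 500 nM; cofactor SAM 20 uM; 2 h RT reaction; compounds tested as titrations in qHTS with 15 min preincubation.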
HP1b binding inh: blocks HP1-beta chromodomain binding to methylated histone tails; Potency, µM (highest dose often 114 µM), actives largely listed as inhibitors; 390,000 tested, 0.56% active; AID 540317; AlphaScreen HP1-beta / biotin-H3K9me3 peptide binding; further: nearly all actives have a fitted effect of over 70% in size
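AlphaScreen: HP1-beta (50 nM) preformed 30 min with biotin-H3(1-18)K9me3 peptide (50 nM) in PBS pH 7.4, 0.01% Tween-20. Compound added for 30 min at RT, then streptavidin donor/nickel chelate acceptor beads (10 ug/mL) for 30 min.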
BAZ2B inh: inhibitors of human BAZ2B bromodomain | Q9UIF8 | Potency, µM (series often up to 114 µM), usual class: inhibitors | AlphaScreen BAZ2B-H3K14Ac peptide displacement | 360,000 tested, 4.4% active; further: nearly all actives have a fitted effect of over 60% in size
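Compounds, titrated to a top concentration of 110 uM, were incubated 30 min at room temperature with preformed BAZ2B/acetyl-K14 H3 peptide complex (50 nM each). Proximity signal was measured by AlphaScreen after 20 min with beads.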
Of the large screens only hits and unclear results are named; the others gave an inactive call. The call rests on the fitted dose curve; in most records, active means well fitted curve in the direction sought with a large enough effect; inconclusive means small, poorly fitted or top-dose-only effect, or another doubt; inactive means no such curve, though single readings can be large; an effect the other way counts as inactive or inconclusive.

COc1ccc(CCNC(=O)Nc2ccccc2[N+](=O)[O-])cc1	G9a inh 50.1µM
C/C=C/c1ccc(OCC(O)CN(C)Cc2ccc(SC)cc2)c(OC)c1 (stereo not given)	JMJD2A Tudor inh 3.98µM, G9a inh 70.8µM, HP1b binding inh inconclusive, BAZ2B inh 50.1µM (no result: L3MBTL1 block)
O=S(=O)(NCCc1c[nH]c2ccccc12)c1ccccc1	none (no result: L3MBTL1 block)
CCOC(=O)c1c(C)[nH]c(C)c1S(=O)(=O)NCC(=O)Nc1ccc(C)c(N(C)C)c1	none (no result: Sfp PPTase inh, L3MBTL1 block)
COc1cccc(-c2ncc3ccccn23)c1	JMJD2A Tudor inh 3.55µM, G9a inh 7.08µM, HP1b binding inh 15.8µM, BAZ2B inh 35.5µM
Cn1c(=O)c([N+](=O)[O-])c(NCc2ccccc2)c2ccccc21	G9a inh 50.1µM
COc1ccc(C(=O)CCN2CCc3cc(OC)c(OC)cc3C2)cc1	G9a inh 12.6µM (no result: L3MBTL1 block)
CCOc1cc(C(=O)Nc2ccc3c(c2)n(C)c(=O)c(=O)n3C)cc(OCC)c1OCC	none (no result: Sfp PPTase inh, L3MBTL1 block)
O=C(Nc1cccc(S(=O)(=O)N2CCCCC2)c1)c1ccc(OCC2CCCO2)cc1 (stereo not given)	G9a inh 56µM (no result: L3MBTL1 block, BAZ2B inh)
Cc1nnc(SCC(=O)N(C)C2CCS(=O)(=O)C2)n1Cc1ccccc1 (stereo not given)	G9a inh inconclusive
Cc1cc2nn(-c3cccc4ccccc34)nc2cc1N	G9a inh 3.5µM, BAZ2B inh inconclusive
COc1ccc(Cl)cc1NC(=O)Cn1cc(S(=O)(=O)Cc2cccc(Cl)c2)c2ccccc21	none (no result: Sfp PPTase inh, L3MBTL1 block)
CN(C(=O)CSc1nc2cc([N+](=O)[O-])ccc2n1-c1ccc(F)cc1)C1CCS(=O)(=O)C1 (stereo not given)	JMJD2A Tudor inh 79µM, G9a inh 20µM
CC1(C)CC(=O)C2=C(C1)N(c1cccc(O)c1)C1=C(C2)C(=O)CC(C)(C)C1	Sfp PPTase inh 10µM, G9a inh 2.2µM, BAZ2B inh inconclusive (no result: L3MBTL1 block)
Cc1ccc(-n2c(=O)c3c(c4cc(C)ccc4n3C)n(CC(=O)Nc3cc(C)cc(C)c3)c2=O)cc1	none (no result: Sfp PPTase inh, L3MBTL1 block)
CC(NS(=O)(=O)c1ccccc1)C1COc2ccccc2O1 (stereo not given)	none (no result: L3MBTL1 block)
Cc1ccc(SCC(=O)OCC(=O)NC2CCCCCCC2)cc1	none (no result: Sfp PPTase inh)
Oc1ccc(-c2csc(Nc3ccccn3)n2)cc1	G9a inh 71µM, BAZ2B inh inconclusive
COc1ccc(OC)c(C(=O)c2ccc([N+](=O)[O-])cc2)c1	JMJD2A Tudor inh 89µM (no result: Sfp PPTase inh, L3MBTL1 block, G9a inh, BAZ2B inh)
O=C(O)c1ccc(S(=O)(=O)N[C@H](Cc2ccc(C(F)(F)F)cc2)C(=O)O)cc1	BAZ2B inh inconclusive (no result: HP1b binding inh)
CC(=O)c1ccc(NC(=O)c2ncn(-c3ccccc3)n2)cc1	none (no result: Sfp PPTase inh, L3MBTL1 block)
Cc1cc(O)c(C(=O)/C=C/c2cccc([N+](=O)[O-])c2)c(=O)o1	JMJD2A Tudor inh inconclusive, G9a inh 13µM, BAZ2B inh inconclusive
COc1cc(/C=N/n2c(C3CCCCC3)n[nH]c2=S)cc(Br)c1O	JMJD2A Tudor inh 13µM, G9a inh 25µM (no result: L3MBTL1 block)
CN(C)CCCC1Sc2ccccc2Sc2ccccc21 (stereo not given)	JMJD2A Tudor inh 20µM, HP1b binding inh 71µM (no result: Sfp PPTase inh, L3MBTL1 block, G9a inh, BAZ2B inh)
Cc1ccc2nc(CCc3ccc(N)cc3)[nH]c2c1	JMJD2A Tudor inh inconclusive, G9a inh 35µM, BAZ2B inh inconclusive
Cc1cc(C)c(OCC(=O)OCC(=O)NC2CCCCCCC2)c(C)c1	none (no result: L3MBTL1 block)
Nc1cc2nn(-c3ccccc3)nc2cc1Cl	Sfp PPTase inh 40µM, G9a inh inconclusive (no result: L3MBTL1 block)
Cc1occc1-c1nnc(SCC(=O)N2CCOCC2)n1Cc1ccco1	Sfp PPTase inh 89µM
COc1ccc(-c2nc(-n3c(C)c(C(C)=O)c(C(C)=O)c3C)sc2C)cc1	JMJD2A Tudor inh inconclusive, G9a inh inconclusive, BAZ2B inh inconclusive
